Source: PubChem
A selection: hits, their analogues and other compounds. The true share with any hit is near 6.7%.
T cruzi growth-1: inhibitors of T. cruzi proliferation | T. cruzi beta-gal in NIH3T3, GalScreen luminescence, 90 h | inhibition, % at 8.34 µM | 5.9% of 77,000 active;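 active = mean inhibition above about 93%, with at least 55% of replicates each passing it, limit read from the data, passing the limit was not always enough; inconclusive = only one of those two conditions holds; inactive = neither condition holds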
Pf Dd2 growth: blocks growth of Plasmodium falciparum Dd2 parasites; AID 1159554; P. falciparum Dd2 growth, SYBR Green, 72 h; active compounds read low; 2.3% of 94,000 active; activity change, % at 10 µM; in the data active = activity change below about -80%; inconclusive = no clear call, values can overlap the other calls
C diff HTS: C. difficile growth inhibition | Clostridium difficile clinical isolate growth, OD600, 24 h; active compounds read low | growth activity, negative = inhibition, % at 16 µg/mL (by protocol) | 0.25% of 86,000 active | AID 1259249;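 active = mean growth activity at or below -80% and every replicate also at or below -80%; inconclusive = mean at or below -80% but some replicate above -80%; inactive = mean growth activity above -80%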;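 also: 0% = DMSO wells and -100% = levofloxacin 16 µg/mL wells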
T cruzi growth-2: inhibitors of T. cruzi proliferation; shares compounds with T cruzi growth-1; T. cruzi beta-gal in NIH3T3, GalScreen luminescence, 90 h; inhibition, % at 8.35 µM; 72% of 5,600 active; AID 651739;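 active = mean replicate inhibition above about 95% and at least 55% of replicates individually reaching it, limit read from the data; inconclusive = only one of the two criteria is met; inactive = neither criterion is met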
T cruzi growth-3: Trypanosoma cruzi proliferation inhibition. shares compounds with T cruzi growth-1. T. cruzi beta-gal in NIH3T3, GalScreen luminescence, 90 h. inhibition, % at 2.09 µM. 21% of 5,600 active. AID 651740;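 active = mean inhibition above about 95%, with at least 55% of replicates also reaching it, limit read from the data; inconclusive = meets just one of the two conditions; inactive = meets neither condition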;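 also: plate controls were neutral control median for no effect and positive control median for full effect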
NIH3T3 tox: NIH/3T3 (mouse) viability loss; shares compounds with T cruzi growth-1; NIH/3T3 viability, CellTiter-Glo ATP luminescence, 90 h; cytotoxicity (signal decrease), % at 8.35 µM; 14% of 5,600 active; AID 651742;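 active = mean signal decrease across replicates above about 35% based on untreated-well scatter, with enough replicates individually passing, limit read from the data; inconclusive = no rule stated though some were filed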;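 also: 0% = median of neutral control wells and 100% = median of positive control wells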
3T3 cytotox 2: NIH/3T3 (mouse) viability loss. 56% of 5,600 active. inhibition, % at 24.9 µM. NIH/3T3 viability, CellTiter-Glo ATP luminescence, 90 h. shares compounds with T cruzi growth-1;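 active = mean loss of cell viability signal at or above a set limit, and enough replicates individually reaching it; inconclusive = meets only the mean limit or only the replicate share; inactive = meets neither condition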;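 also: 0% = median of neutral control wells and 100% = median of positive control wells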
* marks the source's active call; other numbers are inactive results.

For C[C@@H]1CN([C@@H](C)CO)S(=O)(=O)c2ccc(-c3cccc(C#N)c3)cc2O[C@H]1CN(C)C(=O)Nc1ccccc1F the results were T cruzi growth-1 86, Pf Dd2 growth -52 and C diff HTS -3.
`C[C@H](CO)N1C[C@H](C)[C@H](CN(C)Cc2cccnc2)Oc2ncc(C#Cc3ccccn3)cc2C1=O` gave T cruzi growth-1 6, Pf Dd2 growth 5 and C diff HTS 1.
For C[C@@H]1CN([C@H](C)CO)C(=O)c2cccc(NC(=O)Nc3ccccc3)c2O[C@H]1CN(C)Cc1ccc(C(=O)Nc2ccccc2N)cc1 the results were T cruzi growth-1 91, Pf Dd2 growth -78 and C diff HTS -2.
`C[C@H](CO)N1C[C@H](C)[C@@H](CN(C)CC2CCCC2)Oc2cc(C#CC3CC3)ccc2S1(=O)=O` gave T cruzi growth-1 inconclusive, Pf Dd2 growth -44, T cruzi growth-2 104*, T cruzi growth-3 94, NIH3T3 tox 7 and 3T3 cytotox 2 105*.
COc1ccccc1CNC(=O)C[C@@H]1CC[C@H]2[C@@H](COC[C@@H](O)CN2Cc2ccccc2)O1 was read as Pf Dd2 growth 3 and C diff HTS 2.
For C[C@@H]1CCCCO[C@H](CN(C)C(=O)Nc2ccc(C(F)(F)F)cc2)[C@H](C)CN([C@H](C)CO)C(=O)c2cc(NC(=O)CCC(F)(F)F)ccc2O1 the results were T cruzi growth-1 107*, Pf Dd2 growth -79, C diff HTS 3, T cruzi growth-2 106*, T cruzi growth-3 105*, NIH3T3 tox -11 and 3T3 cytotox 2 19.
For O=C(N[C@@H]1CC[C@H](CCNS(=O)(=O)c2ccccc2)O[C@H]1CO)c1cccnc1 the results were T cruzi growth-1 30 and Pf Dd2 growth 12.
Screening C[C@@H]1CN([C@H](C)CO)C(=O)c2cc(C#CCN(C)C)cnc2O[C@H]1CN(C)Cc1ccc(-c2ccccc2)cc1 returned T cruzi growth-1 109*, C diff HTS 10, T cruzi growth-2 111*, T cruzi growth-3 116*, NIH3T3 tox inconclusive and 3T3 cytotox 2 104*.
Cc1ccccc1S(=O)(=O)N[C@H]1CC[C@@H](CCn2cc(-c3ccccc3)nn2)O[C@H]1CO was read as T cruzi growth-1 36, Pf Dd2 growth -32 and C diff HTS -7.
C[C@@H](NC(=O)C[C@H]1CC[C@@H](NC(=O)C2CCC2)[C@@H](CO)O1)c1ccccc1 was read as T cruzi growth-1 -2 and Pf Dd2 growth -2.
Cc1ccccc1S(=O)(=O)N1CC[C@@H]2[C@H]1c1cc(-c3ccc(C#N)cc3)ccc1N[C@@H]2CO was read as T cruzi growth-1 101*, Pf Dd2 growth 9, C diff HTS 0, T cruzi growth-2 104*, T cruzi growth-3 45, NIH3T3 tox 16 and 3T3 cytotox 2 42*.
Screening C[C@H](CO)N1C[C@H](C)[C@@H](CN(C)S(=O)(=O)c2ccc(F)cc2)Oc2cc(C#Cc3ccc(F)cc3)ccc2S1(=O)=O returned T cruzi growth-1 107*, Pf Dd2 growth -48, C diff HTS 5, T cruzi growth-2 100*, T cruzi growth-3 109*, NIH3T3 tox 28 and 3T3 cytotox 2 65*.
For N#C[C@H]1[C@@H](c2ccc(C3=CCCCC3)cc2)[C@@H](CO)N1C(=O)Nc1ccccc1F the results were T cruzi growth-1 69, Pf Dd2 growth -17 and C diff HTS -8.
`COc1cccc(NC(=O)N(C)C[C@H]2Oc3cc(-c4ccccc4F)ccc3S(=O)(=O)N([C@H](C)CO)C[C@@H]2C)c1` gave T cruzi growth-1 inconclusive, Pf Dd2 growth -41, C diff HTS -10, T cruzi growth-2 98*, T cruzi growth-3 -20, NIH3T3 tox 7 and 3T3 cytotox 2 inconclusive.
CCC(=O)N[C@H]1CC[C@H](CCNC(=O)Nc2ccc(C(F)(F)F)cc2)O[C@H]1CO was read as T cruzi growth-1 2 and Pf Dd2 growth -8.
`CO[C@H]1CN(C)C(=O)c2cc(NC(=O)Nc3cccc(Cl)c3)ccc2OC[C@H](C)N(C(=O)Nc2c(C)noc2C)C[C@H]1C` gave T cruzi growth-1 -21.
Screening COc1cccc(S(=O)(=O)N2CCCCN3[C@H](C2)[C@@H](c2ccc(C#CC4CC4)cc2)[C@@H]3CO)c1 returned T cruzi growth-1 121*, Pf Dd2 growth 4, C diff HTS -2, T cruzi growth-2 93, T cruzi growth-3 93, NIH3T3 tox 4 and 3T3 cytotox 2 inconclusive.
COCCNC(=O)C[C@H]1CC[C@H]2[C@@H](COC[C@H](O)CN2Cc2cccc(-c3ccncc3)c2)O1 was read as T cruzi growth-1 78, Pf Dd2 growth -7 and C diff HTS 8.
`C[C@@H]1CN([C@H](C)CO)C(=O)c2cccc(NC(=O)Nc3ccc(C(F)(F)F)cc3)c2O[C@H]1CN(C)C(=O)Nc1ccc2c(c1)OCO2` gave T cruzi growth-1 81, Pf Dd2 growth -21 and C diff HTS 68.
CO[C@@H]1CN(C)C(=O)c2ccc(NC(=O)NC(C)C)cc2OC[C@@H](C)N(Cc2ccccn2)C[C@H]1C was read as Pf Dd2 growth -7 and C diff HTS -4.
Screening C[C@@H]1CN([C@@H](C)CO)C(=O)c2cccc(NC(=O)Nc3ccccc3)c2O[C@H]1CN(C)C(=O)Nc1ccc(F)cc1 returned T cruzi growth-1 57, Pf Dd2 growth -16 and C diff HTS -1.
For COc1ccc(C#Cc2ccc3c(c2)[C@H]2[C@H](CCN2C(=O)c2ccccc2F)[C@H](CO)N3C)cc1 the results were T cruzi growth-1 88 and Pf Dd2 growth -71.
Screening COc1ccc(CNC(=O)C[C@@H]2C=C[C@H](NC(=O)c3ccc4c(c3)OCO4)[C@@H](CO)O2)cc1 returned T cruzi growth-1 -7 and Pf Dd2 growth 3.
COc1ccccc1CNC(=O)C[C@@H]1CC[C@H]2[C@@H](COC[C@@H](O)CN2Cc2cccc(-c3ccncc3)c2)O1 was read as T cruzi growth-1 122*, C diff HTS -2, T cruzi growth-2 82, T cruzi growth-3 93, NIH3T3 tox 48* and 3T3 cytotox 2 44*.
For Cc1cccc(S(=O)(=O)N2CCCCN3[C@H](CO)[C@@H](c4ccc(C#CC(C)C)cc4)[C@H]3C2)c1 the results were T cruzi growth-1 inconclusive, Pf Dd2 growth -42, C diff HTS 3, T cruzi growth-2 102*, T cruzi growth-3 inconclusive, NIH3T3 tox 27 and 3T3 cytotox 2 103*.
Screening C[C@@H]1CN([C@H](C)CO)C(=O)c2cccc(NC(=O)Nc3ccc(C(F)(F)F)cc3)c2O[C@H]1CN(C)Cc1ccc(Oc2ccccc2)cc1 returned T cruzi growth-1 121*, Pf Dd2 growth -3, C diff HTS 7, T cruzi growth-2 inconclusive, T cruzi growth-3 91, NIH3T3 tox -4 and 3T3 cytotox 2 104*.
`Cc1noc(C)c1NC(=O)N(C)C[C@@H]1Oc2ccc(NC(=O)CCCCCC(=O)Nc3ccccc3N)cc2C(=O)N([C@H](C)CO)C[C@@H]1C` gave Pf Dd2 growth 12 and C diff HTS 2.
